Sampled rows, rich in hits. Any-hit rate of the full collection: about 6.1%.
ERG Ets-DNA blk: blocks human ERG Ets domain binding to DNA | Potency, µM (titrated, usually from 76.9 µM), hits mostly inhibitors | P11308 | fluorescence polarization, His-ERG Ets domain / labelled DNA | 0.028% of 370,000 active | AID 624246; active = well fitted inhibition curve with a large enough effect in the polarisation, with a control signal flat; inconclusive = small, poorly fitted or top-dose-only effect, or effect the other way, or a change in a side signal; inactive = no such curve, though single readings can be large or run the other way; the % refers to the polarisation;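 also: polarization taken with two DNA probes labelled with fluorescein and Texas red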
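His-tagged ERG Ets domain (1 uM in the protein solution; 300mM KCl, 50mM Tris-HCl, 1mM EDTA, 1mM DTT, pH 7.5) received compound, then a probe mix of 5 nM fluorescein-DNA and 100nM Texas-615-DNA. Fluorescence polarization was read for both dyes.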
D1 antag: human D1 dopamine receptor antagonism; 3.2% of 360,000 active; P21728; activity change, negative = inhibition, % at 10 µM; HEK293 TREx D1 cells, calcium flux, dopamine EC80; stronger effect = lower value; in the data active = activity change below about -30%
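HEK293 T-REx cells expressing inducible, force-coupled D1 receptor; no-wash Ca dye, 30–90 min RT. Cmpd → 180 s read at 1 Hz → EC80 DA → 180 s read.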
D1 agonist: activates the human D1 dopamine receptor; HEK293 T-REx D1 cells, calcium flux, agonist mode; AID 504660; activation, % at 2 µM; P21728; 1% of 360,000 active; in the data active = activation above about 30%
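Agonism was scored from calcium flux recorded over 180 s (1 read/s) after pintool compound addition, following a 10-cycle baseline. Cells were inducible force-coupled HEK293 TREx D1, plated overnight at 30 C and loaded with no-wash calcium dye.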
DRD3 agonist: activates the human D3 dopamine receptor. P35462. D3R DiscoveRx beta-arrestin cells, luminescence, 90 min. max activation, %. 0.58% of 410,000 active. AID 652048; in the data active = max activation above about 30%
Target sequence (P35462 whole entry, looked up): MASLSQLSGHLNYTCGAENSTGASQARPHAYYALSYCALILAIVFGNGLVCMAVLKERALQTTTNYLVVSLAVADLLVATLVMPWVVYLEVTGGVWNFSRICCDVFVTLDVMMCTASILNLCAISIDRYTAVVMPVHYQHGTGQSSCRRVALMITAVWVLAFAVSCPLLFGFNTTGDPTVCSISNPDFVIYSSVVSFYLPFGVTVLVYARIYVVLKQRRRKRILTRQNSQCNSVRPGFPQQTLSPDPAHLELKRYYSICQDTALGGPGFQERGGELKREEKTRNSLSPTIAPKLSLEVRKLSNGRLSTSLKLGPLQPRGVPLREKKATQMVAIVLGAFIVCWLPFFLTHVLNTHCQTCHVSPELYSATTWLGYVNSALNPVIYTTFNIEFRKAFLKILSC
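Cells at 1500/well, incubated overnight, then treated with pinned compounds (dopamine as control) for 90 min at 37 degrees C. DiscoveRx reagent added for 30 - 60 minutes at room temperature; luminescence read.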
D1 potentiator: potentiators of human D1 dopamine receptor. HEK293 TREx D1 cells, calcium flux, dopamine EC20 potentiation. AID 504651. 0.036% of 360,000 active. P21728. potentiation, % at 10 µM; in the data active = potentiation above about 30%
DRD3 antagonist: antagonists of human D3 dopamine receptor. D3R cells, DiscoveRx beta-arrestin luminescence, antagonist mode; stronger effect = lower value. max response, negative = inhibition, %. 2.5% of 360,000 active; in the data active = max response below about -50%; inconclusive = no clear call, values can overlap the other calls
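Cells expressing the human receptor were seeded at 1500 cells/well, incubated overnight at 37 degrees C in 5% CO2, then exposed to library compounds with dopamine controls for 90 minutes at 37 degrees C before luminescent detection.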
Each line names hits and unclear results; the compound was inactive in the other large screens; ! = a repeat was not active.

CCOC(=O)c1c(C)[nH]c(C(=O)OCc2ccccc2F)c1C	D1 agonist 31
CCc1ccc(-n2c(=O)c3cccnc3n2CC(=O)NCc2ccc(F)cc2)cc1	D1 antag -36.3 (no result: DRD3 antagonist)
CC1CCCN(CC(O)COc2ccc(Cl)cc2)C1 (stereo not drawn)	DRD3 antagonist -58.4 (no result: ERG Ets-DNA blk)
CCN(c1ccccc1)S(=O)(=O)c1ccc(C(=O)N(CCCN(C)C)c2nc3c(C)cccc3s2)cc1	none
Cc1cccc(OCC(=O)O/N=C(\N)c2ccc(Cl)cc2)c1	D1 antag -43 (no result: ERG Ets-DNA blk)
COCc1cc(C)nc2sc(C(=O)Nc3cccc(OC)c3)c(N)c12	none
COC(=O)CCCCCCCCCCN1CCCCC1	none
COc1ccccc1CNS(=O)(=O)c1ccc2c(c1)CC(C)N2C(=O)C1CCC1 (stereo not drawn)	D1 antag -32!
COc1ccc(NC(=O)Nc2cccc3ccccc23)cc1S(N)(=O)=O	none
COc1ccc(Br)cc1C(=O)Nc1ccc(Cc2ccncc2)cc1	none
COc1ccc(C2=NOC(C)(c3sc(-c4ccc(Cl)cc4)nc3C)C2)cc1 (stereo not drawn)	none (no result: D1 antag, D1 agonist, D1 potentiator)
CCN1CCN(c2ccc(S(=O)(=O)N3CCCCC3)cc2NC(=O)Cc2ccc(Cl)c(Cl)c2)CC1	D1 antag -55, D1 agonist 101
CCC1Nc2ncnc(N3CCOCC3)c2N(Cc2ccc(C)cc2)C1=O (stereo not drawn)	none
O=[N+]([O-])c1ccccc1C1Nc2cccc3cccc(c23)N1	DRD3 antagonist -104.0
COCCNC(=O)Cn1cnc([N+](=O)[O-])n1	DRD3 antagonist -70.9
C/C(=N\NC(=O)c1cc(-c2cccc(OC(C)C)c2)nc2ccccc12)c1cccnc1	D1 antag -43
O=C(O)CCNC(=O)CCCn1nnc2ccccc2c1=O	D1 antag -43
O=C1CN(C(=O)COC(=O)c2cccs2)c2ccccc2N1	D1 antag -30.3
CCCC(=O)Oc1ccc(N(C(=O)CCC)S(=O)(=O)c2cccc([N+](=O)[O-])c2)cc1	none (no result: ERG Ets-DNA blk)
C/C=C(\C)C(=O)OC1[C@H](OC(C)=O)C2(CO)C(CC1(C)C)C1=CCC3C4(C)CCC(O[C@@H]5O[C@H](C(=O)O)[C@@H](O[C@@H]6O[C@H](CO)[C@@H](O)[C@H](O)[C@H]6O)[C@H](O)[C@H]5O[C@H]5O[C@H](CO)[C@@H](O)[C@H](O)[C@H]5O)[C@](C)(CO)C4CCC3(C)[C@]1(C)C[C@H]2O (stereo partly drawn)	DRD3 antagonist -121 (no result: D1 antag, D1 agonist, D1 potentiator)
CC(C)(C)OC(=O)NCCc1nnc(SCc2ccc(Cl)cc2Cl)o1	none
COc1cccc(C(O)c2nc(-c3ccccc3C)cs2)c1 (stereo not drawn)	none (no result: ERG Ets-DNA blk, D1 antag, D1 agonist, D1 potentiator)
Cc1ccc(C(=O)N2CCN(c3cccc(Cl)c3)CC2)cc1C	D1 antag -32
COc1ccc(CCNC(=O)c2cc(C(=O)c3cc(Cl)ccc3O)cn(CCc3ccc(OC)cc3)c2=O)cc1	none (no result: ERG Ets-DNA blk)
COc1cc(/C=N/NC(=O)c2cnn3c(C)cc(-c4ccccc4)nc23)ccc1O	DRD3 agonist 47
CCc1nn2c(=O)cc(COC(=O)Cc3ccccc3)nc2s1	none (no result: DRD3 antagonist)
N#C/C(=C\c1cccs1)Sc1nc2ccccc2s1	D1 antag -34.7
Cc1[nH]n(-c2ccccc2)c(=O)c1/C=N/n1c(C)nc2ccccc2c1=O	DRD3 antagonist -52.0
Cc1ccc(N2CCN(C(=O)c3cc(S(=O)(=O)N4CCCCC4)c[nH]3)CC2)c(C)c1	none (no result: DRD3 antagonist)
NC(=O)c1c(NC(=O)c2ccncc2)sc2c1CCCCCC2	D1 agonist 37
CCOC(=O)c1c(C)oc2ccc(OCc3cc(C(=O)OC)oc3C)cc12	DRD3 agonist 32.9
CC(NC(=O)COC(=O)Cc1ccc(Cl)cc1)c1ccccc1 (stereo not drawn)	none (no result: D1 antag, D1 agonist, D1 potentiator)
COC(=O)c1cc2c(ccn2-c2ccc(F)cc2)n1CC(=O)OC(C)C	none
C=CCc1ccccc1OCCNCCCOC	D1 antag -46, DRD3 antagonist -102
COc1ccc(C)cc1NC(=O)Cn1c(=O)cc(C)c2c(C)nn(C)c21	D1 antag -31 (no result: DRD3 antagonist)
CCN1CCN(C(=S)Nc2sc(C)c(-c3ccccc3)c2C(=O)OC)CC1	none
Cc1ccc(CCNC(=O)C2CCC(CNc3c(N4CCC(C)CC4)c(=O)c3=O)CC2)cc1 (stereo not drawn)	none
CC(=O)Nc1ccc(C)c([N+](=O)[O-])c1	none
CCOC(=O)c1sc(N2N=C(C)/C(=C\c3ccc(OCC(=O)OC)cc3)C2=O)nc1C	DRD3 antagonist -70.3
COc1ccc(-n2nnnc2C(CCSC)N2CCN(C/C=C/c3ccccc3)CC2)cc1 (stereo not drawn)	DRD3 antagonist -127 (no result: ERG Ets-DNA blk, D1 antag, D1 agonist, D1 potentiator)
Cc1ccc(/C(N)=N/OC(=O)Cc2cccs2)cc1	none
CCN1C(=O)c2cccc3c(S(=O)(=O)NC(Cc4ccccc4)C(=O)O)ccc1c23 (stereo not drawn)	none
COc1ccc(CCn2c(C3CCCCC3)nc3c(c(=O)c4ccccc4n3C)c2=O)cc1OC	none
Cc1ccc(OCC(=O)NNC(=O)Cc2ccc(S(=O)(=O)N3CCOCC3)s2)cc1	D1 antag -49.3
COc1c(C(=O)Nc2ccc(Cc3ccncc3)cc2)ccc2ccccc12	DRD3 agonist 34
CCOc1ccc(C(=O)OCCN(CC)CC)cc1	none
COc1ccc(CCN(C)C(=O)CN2C(=O)NC3(CCCCCC3)C2=O)cc1OC	D1 antag -60
Cn1c(=O)c2c(nc(CN3CCN(C(=O)c4ccco4)CC3)n2CCc2ccccc2)n(C)c1=O	D1 antag -73.9
O=C(Nc1ccccc1)NC(Cc1ccc(O)cc1)C(=O)O (stereo not drawn)	DRD3 antagonist -65
COc1ccc(C(=O)NCc2nnc(SCC(=O)Nc3ccc(C)cc3)n2-c2ccccc2)cc1	none (no result: DRD3 antagonist)
O=C(NCCCCCCNC(=O)c1ccccc1O)c1ccccc1O	D1 antag -41.6
COc1cc(N2CCCC2)c(OC)cc1/C=C(/C#N)c1cccc(F)c1	D1 agonist 56, DRD3 antagonist inconclusive
CCOC(=O)C1CCCN(S(=O)(=O)c2ccc3c4c(cccc24)C(=O)N3CC)C1 (stereo not drawn)	D1 antag -32 (no result: D1 potentiator)
Cc1onc(-c2ccccc2)c1C(=O)OCC(=O)Nc1cccc(Cl)c1	D1 agonist 47 (no result: D1 potentiator)
Oc1ccc(CCNc2c3ccccc3nc3ccccc23)cc1O	D1 antag -51, DRD3 agonist 124
COc1ccc(CCNC(=O)Cc2nn(C)c(=O)c3ccccc23)cc1OC	none
COc1cc(C(=O)NC(=S)Nc2ccc(Cc3ccncc3)cc2)cc(OC)c1OC	none
Cn1c(CN2CCCC2)nc2cc(NS(=O)(=O)c3ccccc3)ccc21	DRD3 antagonist -80 (no result: ERG Ets-DNA blk)
Cc1cc(C(=O)CSc2nnnn2C)c(C)n1-c1cccc(F)c1	none
COc1ccccc1S(=O)(=O)Cc1ccc(C(=O)NCc2ccco2)o1	none
COC(=O)c1c(C(=O)OC)c(C)n(Cc2ccco2)c1C	D1 antag -68
O=[N+]([O-])c1ccc(N/N=C2\CC3CC=CC23)c([N+](=O)[O-])c1 (stereo not drawn)	none

Assay outcomes from PubChem BioAssay.
